These results are taken from PubChem BioAssay (NCI).

Each structure is given as a SMILES string. Compounds without any hit were thinned out: in the full panel of roughly 83,000, 20% have a hit.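 Each cell line was grown in a 96-well plate and treated with one concentration of compound for 48 hours. Values below 10 were considered active.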 Unmarked numbers belong to inactive results. The source made the active and inactive calls.

Some test systems named below: DU-145 prostate; K-562 leukemia; MALME-3M melanoma; MDA-MB-231 breast; RXF 393 renal; SF-268 CNS; SF-295 CNS; SF-539 CNS; UACC-257 melanoma; M14 melanoma; HCT-15 colon; HT29 colon; SNB-75 CNS; SNB-19 CNS; U251 CNS; SK-MEL-5 melanoma; UACC-62 melanoma; LOX IMVI melanoma; SK-MEL-28 melanoma; PC-3 prostate.
Common to all, as to test: NCI-60 one-dose screen, 48 h (100 = growth as untreated, 0 = no growth, -100 = all killed)
Conditions in all cases: 10 µM unless noted

Consider `O=C(CSc1nccc(Nc2ccc(S(=O)(=O)Nc3ccccn3)cc2)n1)c1ccc(Cl)cc1`, for which the growth in the experiment with DU-145 prostate is 103%; in the experiment on K-562 leukemia it was 86.6%; in the experiment with MALME-3M melanoma it was 112%; with MDA-MB-231 breast, 85.8%; with RXF 393 renal, 106%; in the experiment with SF-268 CNS it was 95.1%. In addition, the growth with SF-295 CNS is 98.2%; in the experiment on SF-539 CNS, 95.3%; with UACC-257 melanoma, 91.3%; with M14 melanoma, 107%; with HCT-15 colon it was 99.9%; with HT29 colon it was 107%. The growth was 101% in the experiment on SNB-75 CNS; 97.1% in the experiment on SNB-19 CNS; 93.9% in the experiment with U251 CNS; 70.8% in the experiment with SK-MEL-5 melanoma; 82.4% in the experiment on UACC-62 melanoma; 87.6% with LOX IMVI melanoma. Besides, the growth in the experiment on SK-MEL-28 melanoma was 118%.
For `Cc1ccc2c(c1)/C(=N\N=C/c1cn(C(C)C)c3ccccc13)C(=O)N2`, the growth in the experiment on DU-145 prostate was 72.2%; with K-562 leukemia, 22.1%; with MALME-3M melanoma, 16.2%; in the experiment with MDA-MB-231 breast, 50.5%; in the experiment with RXF 393 renal, 22.5%; with SF-268 CNS, 66.4%. For the same compound, the growth with SF-295 CNS is 68.2%; in the experiment with SF-539 CNS it was 58.6%; with UACC-257 melanoma, 59.5%; with M14 melanoma it was 54%; in the experiment with HCT-15 colon, 28.6%; in the experiment with HT29 colon, 11.3%. Further, the growth in the experiment on SNB-75 CNS was 67.3%; in the experiment on SNB-19 CNS it was 76.5%; with U251 CNS, 63.6%; in the experiment on SK-MEL-5 melanoma, 66%; in the experiment on UACC-62 melanoma, 50.1%; with LOX IMVI melanoma, 20%. The growth in the experiment with SK-MEL-28 melanoma is 73.4%.
As to `CCOC(=O)n1cc(C2=C(c3ccc(OC)c(OC)c3)COC2=O)c2ccccc21`, the growth with DU-145 prostate was -7.55% (active); with K-562 leukemia, 9.56% (active); in the experiment with MALME-3M melanoma it was 45%; in the experiment with MDA-MB-231 breast it was 13.5%; in the experiment on RXF 393 renal, -4.89% (active); in the experiment with SF-268 CNS, 28.2%. Further, the growth in the experiment on SF-295 CNS was 16.2%; in the experiment on SF-539 CNS, -15% (active); in the experiment with UACC-257 melanoma it was 91.2%; in the experiment on M14 melanoma, 54.6%; in the experiment with HCT-15 colon it was 7.9% (active); in the experiment with HT29 colon, 1.19% (active). The growth in the experiment on SNB-75 CNS is 13.9%; in the experiment on SNB-19 CNS, 32.6%; with U251 CNS, 23.6%; in the experiment with SK-MEL-5 melanoma, -38.9% (active); in the experiment with UACC-62 melanoma it was 32.9%; in the experiment on LOX IMVI melanoma, 39.1%. Moreover, in the experiment on SK-MEL-28 melanoma, the growth is 63.8%.
Turning to `O=C(O)CSCc1nnc2n(Cc3ccccc3)c(=O)c3c4c(sc3n12)CCCC4`, the growth in the experiment on DU-145 prostate was 114%; in the experiment on K-562 leukemia, 78.6%; with MALME-3M melanoma, 112%; in the experiment with MDA-MB-231 breast, 83.5%; in the experiment with RXF 393 renal, 88.5%; in the experiment with SF-268 CNS, 112%. Further, the growth in the experiment on SF-295 CNS is 57.9%; in the experiment with SF-539 CNS, 101%; with UACC-257 melanoma it was 104%; in the experiment on M14 melanoma it was 158%; with HCT-15 colon, 101%; in the experiment on HT29 colon, 111%. The growth was 87.4% in the experiment with SNB-75 CNS; 97.3% in the experiment on SNB-19 CNS; 102% in the experiment on U251 CNS; 103% in the experiment with SK-MEL-5 melanoma; 75.4% in the experiment on UACC-62 melanoma; 88.1% with LOX IMVI melanoma. Moreover, the growth in the experiment on SK-MEL-28 melanoma is 131%.
Regarding `CCN(CC)c1ccc2cc(C(Nc3ccc(Br)c(C(F)(F)F)c3)c3nnnn3C(C)(C)C)c(=O)oc2c1` (stereo not drawn), the growth was 103% in the experiment with DU-145 prostate; 88.2% in the experiment on K-562 leukemia; 88% in the experiment with MALME-3M melanoma; 86.9% in the experiment on MDA-MB-231 breast; 82.9% in the experiment with RXF 393 renal; 85.3% with SF-268 CNS. For the same compound, the growth is 103% in the experiment with SF-295 CNS; 101% with SF-539 CNS; 93.3% with UACC-257 melanoma; 103% with M14 melanoma; 94.8% in the experiment on HCT-15 colon; 85.9% in the experiment with HT29 colon. Also, the growth was 67.7% in the experiment with SNB-75 CNS; 86.1% with SNB-19 CNS; 86.6% in the experiment with U251 CNS; 84.7% with SK-MEL-5 melanoma; 88.8% with UACC-62 melanoma; 98% in the experiment with LOX IMVI melanoma. The growth with SK-MEL-28 melanoma is 104%.
As for `CN(C)c1cc(NN=C(c2ccc(O)cc2)c2ccc(O)cc2)c([N+](=O)[O-])cc1[N+](=O)[O-]`, the growth in the experiment with DU-145 prostate is 96.8%; with K-562 leukemia, 118%; in the experiment with MALME-3M melanoma it was 153%; with MDA-MB-231 breast, 81.8%; with RXF 393 renal, 0.652% (active); in the experiment on SF-268 CNS, 81.5%. Further, the growth in the experiment on SF-295 CNS was 79.3%; with SF-539 CNS, 74.9%; in the experiment on UACC-257 melanoma, 25.1%; in the experiment on M14 melanoma, 48.2%; in the experiment on HCT-15 colon, 46.4%; in the experiment on HT29 colon, 114%. Also, the growth in the experiment on SNB-75 CNS is 98%; in the experiment on SNB-19 CNS, 67.7%; in the experiment on U251 CNS it was 70.8%; in the experiment with SK-MEL-5 melanoma it was 26%; in the experiment with UACC-62 melanoma, 71.7%; in the experiment with LOX IMVI melanoma, 43.7%. Further, in the experiment with SK-MEL-28 melanoma, the growth was 81.5%.
Regarding `O=C(Oc1ccc(Cl)cc1[N+](=O)[O-])Oc1ccc(Cl)cc1[N+](=O)[O-]`, the growth in the experiment on DU-145 prostate was 116%; in the experiment with K-562 leukemia, 90.2%; in the experiment with MALME-3M melanoma, 135%; with MDA-MB-231 breast, 126%; with RXF 393 renal, 124%; in the experiment with SF-268 CNS, 105%. The growth is 119% with SF-295 CNS; 109% in the experiment on SF-539 CNS; 107% with UACC-257 melanoma; 109% in the experiment with M14 melanoma; 106% in the experiment with HCT-15 colon; 107% in the experiment on HT29 colon. For the same compound, the growth in the experiment on SNB-75 CNS is 108%; in the experiment with SNB-19 CNS, 115%; with U251 CNS, 99%; in the experiment on PC-3 prostate, 88.5%; in the experiment on SK-MEL-5 melanoma it was 120%; in the experiment with UACC-62 melanoma, 113%. In addition, the growth in the experiment on SK-MEL-28 melanoma is 106%.
